We go through 22 compounds from PubChem BioAssay (NCI).

Assay [1] in a line: NCI Yeast Anticancer Drug Screen. Data for the rad50 strain (AID 155).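 Also: 0% = growth of vehicle-only cultures of the same strain.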 The following applies: S. cerevisiae rad50 strain growth inhibition; at 50.0 µM; hits give high values. An outline of the steps: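 Yeast carrying a defined DNA repair defect were exposed to test compounds, and growth was compared with vehicle-treated controls to give percent inhibition.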
Assay [2] in a line: NCI Yeast Anticancer Drug Screen. Data for the mec2-1 strain (AID 157). The following applies: S. cerevisiae mec2-1 strain, at 50.0 µM, hits give high values. An outline of the steps: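 Cells of the genetically defined mec2-1 yeast strain are incubated with test compound. Inhibition of growth is calculated against vehicle-treated controls.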
A short description of assay [3]: NCI Yeast Anticancer Drug Screen. Data for the sgs1 mgt1 strain (AID 161).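 Also: 0% = growth of cultures given vehicle only.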 Conditions: S. cerevisiae sgs1 mgt1 strain, at 50.0 µM, hits give high values. An outline of the steps:
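Genetically altered yeast, compound exposure, growth inhibition relative to vehicle.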

Assay [4] is described as follows: NCI Yeast Anticancer Drug Screen. Data for the cln2 rad14 strain (AID 165).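 Also: 0% = growth equal to vehicle treated cultures.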 Conditions: S. cerevisiae cln2 rad14 strain, at 50.0 µM, hits give high values. An outline of the steps: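 The screen exposed genetically defined yeast (cln2 rad14) to test compounds and scored growth inhibition relative to vehicle-treated controls.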
A short description of assay [5]: NCI Yeast Anticancer Drug Screen. Data for the bub3 strain (AID 167). Conditions: S. cerevisiae bub3 mutant strain, at 50.0 µM, hits give high values. Summed up: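 Compounds were applied to a genetically altered yeast strain carrying a cell-cycle control defect. Growth inhibition was scored against vehicle-treated controls.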
Assay [6] is described as follows: NCI Yeast Anticancer Drug Screen. Data for the mlh1 rad18 strain (AID 175). The following applies: S. cerevisiae mlh1 rad18 strain growth inhibition; at 50.0 µM; hits give high values. An outline of the steps:
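Compound-treated yeast growth, normalised to vehicle controls. Strain bears defined DNA repair mutations.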

Compounds without any hit were thinned out: in the full panel of roughly 79,000, 15% have a hit. Values without a mark were called inactive. The source made the active and inactive calls. Rule as the data show it: active = growth inhibition above about 70%; inactive = the rest.

Consider `NC(=S)N/N=C/c1ccc(OC(=O)COc2ccccc2)cn1`, for which the growth inhibition was -2.8% in assay [1]; -13.4% in assay [2]; 14.3% in assay [3]; 7.45% in assay [4]; -11% in assay [5]; 9.9% in assay [6].
For the compound `O=S(=O)(O)C(C(I)I)S(=O)(=O)O`, the growth inhibition in assay [1] was -0.15%; in assay [2] it was -19.8%; in assay [3], -3.35%; in assay [4] it was -34.5%; in assay [5] it was -6.85%; in assay [6] it was -7.6%.
For the compound `Nc1ccc2ccccc2c1-c1c(N)ccc2ccccc12`, the growth inhibition in assay [1] was 14.8%; in assay [2], 2.45%; in assay [3], -2.05%; in assay [4] it was 1.1%; in assay [5] it was 0.75%; in assay [6] it was -2.65%.
With `COc1ccc(Br)c2c1C(=O)CC2`, the growth inhibition in assay [1] was 43.6%; in assay [2], 23.4%; in assay [3], 29.4%; in assay [4], 28.4%; in assay [5], 5.45%; in assay [6], 32.9%.
For `O=C(O)C1CCCN1C(=O)OCc1ccccc1` (configuration not stated), the growth inhibition in assay [1] was -23.4%; in assay [2] it was -47.6%; in assay [3], -17.9%; in assay [4], -2.45%; in assay [5], -22.9%; in assay [6] it was -8.9%.
For `O=c1[nH]c(=O)c2cc(Cl)cc(Cl)c2[nH]1`, the growth inhibition is -2.05% in assay [1]; -15.3% in assay [2]; -1.4% in assay [3]; 14% in assay [4]; 9.25% in assay [5]; 7.3% in assay [6].
Turning to `O=C1CSc2ccccc2N1`, the growth inhibition is -35% in assay [1]; -8.45% in assay [2]; 32% in assay [3]; -12.7% in assay [4]; 1.3% in assay [5]; 11.2% in assay [6].
`OCCOc1ccc(-c2cc(-c3ccccn3)nc(-c3ccccn3)c2)cc1`: the growth inhibition is 57.6% in assay [1]; 46.3% in assay [2]; 43% in assay [3]; 44.5% in assay [4]; 46.7% in assay [5]; 77.4% (active) in assay [6].
As for `CCOC(=O)/C(C)=C\c1ccc(OC)c(OC)c1`, the growth inhibition is -2.15% in assay [1]; -11.2% in assay [2]; 25.9% in assay [3]; -34% in assay [4]; 18.4% in assay [5]; 18.9% in assay [6].
Regarding `CC1(C)C2CCC1(C)C1(C2)OCCS1` (configuration not stated), the growth inhibition in assay [1] is 24.8%; in assay [2] it was -5.25%; in assay [3] it was 1%; in assay [4], 11.2%; in assay [5], 1.05%; in assay [6] it was -7.65%.
As for `Cc1ccc(S(=O)(=O)Oc2ccc3sc4c(CO)ccc(NCCN(C)C)c4c(=O)c3c2)cc1`, the growth inhibition in assay [1] is 6.05%; in assay [2] it was 26.4%; in assay [3], 12.2%; in assay [4] it was 21.6%; in assay [5], 22.4%; in assay [6] it was 1.55%.
Consider `Cc1ccc(N)c(S(=O)(=O)O)c1`, for which the growth inhibition is -4.85% in assay [1]; 4.35% in assay [2]; 0.75% in assay [3]; -53.9% in assay [4]; 8.85% in assay [5]; -13.2% in assay [6].
For `O=C(O)Cc1ccc(Cl)cc1`, the growth inhibition in assay [1] is 22.2%; in assay [2], -15.3%; in assay [3], 29%; in assay [4] it was 3.65%; in assay [5], -25.2%; in assay [6] it was 0%.
With `Ic1cccs1`, the growth inhibition is 34.9% in assay [1]; -3.05% in assay [2]; 6.65% in assay [3]; -6.75% in assay [4]; -4.3% in assay [5]; 11.8% in assay [6].
Turning to `COc1ccc2c(ccc[n+]2C)c1`, the growth inhibition in assay [1] is 19.6%; in assay [2], 30.9%; in assay [3], 3.65%; in assay [4] it was 19.2%; in assay [5], -15.7%; in assay [6], -25.4%.
Turning to `Cc1nc(O)cc(=O)[nH]1`, the growth inhibition in assay [1] is 17.7%; in assay [2] it was -6.9%; in assay [3], -14.2%; in assay [4], -6.95%; in assay [5] it was -15.3%; in assay [6] it was 10.1%.
`Nc1ncc([N+](=O)[O-])cn1`: the growth inhibition is 1.9% in assay [1]; -4.7% in assay [2]; -29% in assay [3]; -13.8% in assay [4]; 5.6% in assay [5]; -9.45% in assay [6].
Consider `COc1cc(OC)c2cc(C(=O)c3ccc(C#N)cc3)c(=O)oc2c1`, for which the growth inhibition in assay [1] is 17%; in assay [2], -12.1%; in assay [3], 25.1%; in assay [4], 31%; in assay [5], 35.1%; in assay [6], 32.2%.
On to `NCC(O)C(O)C(O)C(O)CO` (configuration not stated), for which the growth inhibition in assay [1] is 13.2%; in assay [2], 6.8%; in assay [3], 15.1%; in assay [4], 23.2%; in assay [5], 18.1%; in assay [6], 0.95%.
Regarding `COC1(OC)C2(Cl)C(Cl)=C(Cl)C1(Cl)C1COCC12` (configuration not stated), the growth inhibition was -48% in assay [1]; 17.5% in assay [2]; -40.2% in assay [3]; 12.8% in assay [4]; 22.2% in assay [5]; -8.6% in assay [6].
In the case of `CC(C)C(C)(C)C(=O)C(C)(C)C(C)(C)C`, the growth inhibition in assay [1] was -12.2%; in assay [2], -2.65%; in assay [3], -9.7%; in assay [4], -35.5%; in assay [5], 2.6%; in assay [6] it was 7.95%.
On to `Nc1ccc(F)c(Cl)c1F`, for which the growth inhibition in assay [1] was -11%; in assay [2], -7.8%; in assay [3] it was -14.3%; in assay [4], -24.8%; in assay [5], -1.75%; in assay [6], -1.8%.
